# According to publication PMC7862700, “An all-to-all approach to the identification of sequence-specific readers for epigenetic DNA modifications on cytosine”:
# Legend:
# Assay in all cases: DAPPL (digital affinity profiling via proximity ligation, sequencing); 10 mM Tris-HCl pH 7.5, 50 mM NaCl, 1 mM DTT, 4% glycerol, room temperature, 30 min; GST-TFs on glutathione beads, 16-mer random dsDNA library, 0.1% formaldehyde crosslink after washing; high values mean tight binding
# Details in all cases: protein: recombinant; tags: N-terminal GST; dsDNA, one strand shown
# GABPA = target: T1, GABPA (Homo sapiens, UniProt Q06546 1-454)
# T1 sequence: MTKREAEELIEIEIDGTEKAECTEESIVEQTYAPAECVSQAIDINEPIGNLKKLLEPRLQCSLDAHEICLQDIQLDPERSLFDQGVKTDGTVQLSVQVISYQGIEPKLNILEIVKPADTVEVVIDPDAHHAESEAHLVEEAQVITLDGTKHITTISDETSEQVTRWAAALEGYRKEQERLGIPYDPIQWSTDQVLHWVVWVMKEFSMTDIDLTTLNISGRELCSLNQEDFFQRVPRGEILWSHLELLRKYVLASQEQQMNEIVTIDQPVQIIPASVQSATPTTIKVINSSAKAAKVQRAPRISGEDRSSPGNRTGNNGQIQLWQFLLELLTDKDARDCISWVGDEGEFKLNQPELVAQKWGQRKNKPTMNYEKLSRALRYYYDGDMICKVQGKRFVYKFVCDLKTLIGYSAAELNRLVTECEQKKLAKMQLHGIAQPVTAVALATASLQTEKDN
# In short: (§1)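 Binding signal is each hexamer's read frequency for a factor divided by its frequency in the tag-only sample. The factors were GST-fused human transcription factors from yeast, captured on glutathione beads, DNA-barcoded and pooled with that sample. Pools were incubated with 200 nmole of a random double-stranded 16-mer DNA library in Tris/NaCl/DTT/glycerol buffer at room temperature for 30 min, then washed, crosslinked with 0.1% formaldehyde, proximity-ligated with BsaI/T4 ligase (1 h, 37 °C), PCR-amplified and sequenced on an Illumina NextSeq500.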
# ELF1 = ELF1 (Homo sapiens, UniProt P32519 1-619)
# In short: as §1
# EHF = target: T2, EHF (Homo sapiens, UniProt Q9NZC4 1-300)
# T2 sequence: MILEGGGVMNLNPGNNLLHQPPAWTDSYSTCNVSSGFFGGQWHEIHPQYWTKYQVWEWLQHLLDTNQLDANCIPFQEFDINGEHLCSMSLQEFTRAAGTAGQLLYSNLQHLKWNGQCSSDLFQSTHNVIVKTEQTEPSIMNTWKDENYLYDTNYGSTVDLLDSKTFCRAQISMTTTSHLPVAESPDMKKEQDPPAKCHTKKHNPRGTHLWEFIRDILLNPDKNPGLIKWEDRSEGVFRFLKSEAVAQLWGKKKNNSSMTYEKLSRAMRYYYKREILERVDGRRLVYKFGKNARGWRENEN
# In short: as §1
# SPIB = SPIB (Homo sapiens, UniProt Q01892 1-262)
# In short: as §1
# SPIC = target: T3, SPIC (Homo sapiens, UniProt Q8N5J4 1-248)
# T3 sequence: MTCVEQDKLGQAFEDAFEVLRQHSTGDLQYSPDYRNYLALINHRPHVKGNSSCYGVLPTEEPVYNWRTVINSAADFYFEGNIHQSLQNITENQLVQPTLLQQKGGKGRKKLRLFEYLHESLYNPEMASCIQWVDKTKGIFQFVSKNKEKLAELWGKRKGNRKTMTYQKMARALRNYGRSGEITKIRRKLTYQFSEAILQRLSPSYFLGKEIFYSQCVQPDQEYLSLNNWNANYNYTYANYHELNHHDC
# In short: as §1
# ELF4 = ELF4 (Homo sapiens, UniProt Q99607 1-663)
# In short: as §1
# ETV2 = target: T4, ETV2 (Homo sapiens, UniProt O00321 1-342)
# T4 sequence: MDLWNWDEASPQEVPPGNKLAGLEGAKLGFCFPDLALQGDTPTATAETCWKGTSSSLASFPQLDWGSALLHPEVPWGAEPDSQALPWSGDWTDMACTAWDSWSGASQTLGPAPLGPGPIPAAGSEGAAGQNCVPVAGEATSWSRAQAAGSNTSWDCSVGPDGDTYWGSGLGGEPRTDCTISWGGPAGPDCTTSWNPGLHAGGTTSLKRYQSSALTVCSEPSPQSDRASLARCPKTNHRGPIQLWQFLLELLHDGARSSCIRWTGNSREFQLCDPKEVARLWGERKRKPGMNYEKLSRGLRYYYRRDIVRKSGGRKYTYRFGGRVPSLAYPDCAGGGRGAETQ
# In short: as §1
# ELF3 = target: T5, ELF3 (Homo sapiens, UniProt P78545 1-371)
# T5 sequence: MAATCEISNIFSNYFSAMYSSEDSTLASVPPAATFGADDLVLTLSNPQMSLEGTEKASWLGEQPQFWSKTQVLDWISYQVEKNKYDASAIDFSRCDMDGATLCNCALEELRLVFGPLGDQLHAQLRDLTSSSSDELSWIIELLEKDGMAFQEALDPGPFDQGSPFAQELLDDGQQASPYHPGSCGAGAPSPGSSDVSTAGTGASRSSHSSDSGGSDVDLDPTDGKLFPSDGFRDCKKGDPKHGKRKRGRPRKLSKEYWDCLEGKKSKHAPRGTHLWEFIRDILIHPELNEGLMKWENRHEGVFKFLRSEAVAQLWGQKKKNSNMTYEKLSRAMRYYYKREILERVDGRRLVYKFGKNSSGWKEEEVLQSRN
# In short: as §1
# ETV1 = ETV1 (Homo sapiens, UniProt P50549 1-477)
# In short: as §1
# ERF = target: T6, ERF (Homo sapiens, UniProt P50548 1-548)
# T6 sequence: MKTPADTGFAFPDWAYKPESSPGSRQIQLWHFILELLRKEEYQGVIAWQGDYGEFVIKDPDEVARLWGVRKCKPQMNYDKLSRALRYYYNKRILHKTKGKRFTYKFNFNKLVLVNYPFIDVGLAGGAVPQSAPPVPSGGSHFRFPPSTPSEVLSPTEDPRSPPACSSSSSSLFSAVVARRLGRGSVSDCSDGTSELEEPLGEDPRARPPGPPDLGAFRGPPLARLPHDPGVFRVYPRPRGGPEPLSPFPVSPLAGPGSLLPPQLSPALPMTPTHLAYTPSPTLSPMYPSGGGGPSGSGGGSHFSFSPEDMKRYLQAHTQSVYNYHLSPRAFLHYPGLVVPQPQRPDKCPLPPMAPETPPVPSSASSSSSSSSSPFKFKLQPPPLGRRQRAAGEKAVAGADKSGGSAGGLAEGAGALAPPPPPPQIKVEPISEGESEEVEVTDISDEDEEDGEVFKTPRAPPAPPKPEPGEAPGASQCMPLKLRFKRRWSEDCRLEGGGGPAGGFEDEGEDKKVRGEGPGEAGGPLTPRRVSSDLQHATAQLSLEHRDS
# In short: as §1
# ETV3L = target: T7, ETV3L (Homo sapiens, UniProt Q6ZN32 1-361)
# T7 sequence: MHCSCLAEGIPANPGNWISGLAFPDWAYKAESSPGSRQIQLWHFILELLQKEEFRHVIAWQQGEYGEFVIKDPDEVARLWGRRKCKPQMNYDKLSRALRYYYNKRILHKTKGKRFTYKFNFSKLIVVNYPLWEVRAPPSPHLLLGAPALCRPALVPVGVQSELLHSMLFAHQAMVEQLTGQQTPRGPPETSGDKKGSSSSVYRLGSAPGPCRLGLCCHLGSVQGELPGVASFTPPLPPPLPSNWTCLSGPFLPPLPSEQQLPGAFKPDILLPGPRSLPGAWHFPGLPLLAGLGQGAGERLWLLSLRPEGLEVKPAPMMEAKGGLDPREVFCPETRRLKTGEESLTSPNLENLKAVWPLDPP
# In short: as §1
# ETS2 = target: T8, ETS2 (Homo sapiens, UniProt P15036 1-469)
# T8 sequence: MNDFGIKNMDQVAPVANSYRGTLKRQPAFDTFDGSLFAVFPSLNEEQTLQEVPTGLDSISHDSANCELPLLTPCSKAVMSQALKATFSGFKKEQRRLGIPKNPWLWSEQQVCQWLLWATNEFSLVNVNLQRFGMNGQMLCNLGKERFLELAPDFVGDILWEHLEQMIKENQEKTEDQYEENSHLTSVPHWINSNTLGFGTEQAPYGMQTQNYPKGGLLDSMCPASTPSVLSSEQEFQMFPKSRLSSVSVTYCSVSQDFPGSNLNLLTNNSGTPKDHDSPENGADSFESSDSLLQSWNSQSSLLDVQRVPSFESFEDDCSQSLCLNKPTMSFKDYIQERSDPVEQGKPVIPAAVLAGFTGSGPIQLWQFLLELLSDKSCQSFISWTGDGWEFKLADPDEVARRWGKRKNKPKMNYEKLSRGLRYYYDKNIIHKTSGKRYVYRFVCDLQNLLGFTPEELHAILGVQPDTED
# In short: as §1
# ETV3 = target: T9, ETV3 (Homo sapiens, UniProt P41162-2 1-143)
# T9 sequence: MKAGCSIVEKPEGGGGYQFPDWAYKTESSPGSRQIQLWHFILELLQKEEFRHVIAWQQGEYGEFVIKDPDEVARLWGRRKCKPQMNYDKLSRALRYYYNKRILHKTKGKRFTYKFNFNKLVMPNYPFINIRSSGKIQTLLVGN
# In short: as §1
# Chain of ELF4 (Q99607 whole entry): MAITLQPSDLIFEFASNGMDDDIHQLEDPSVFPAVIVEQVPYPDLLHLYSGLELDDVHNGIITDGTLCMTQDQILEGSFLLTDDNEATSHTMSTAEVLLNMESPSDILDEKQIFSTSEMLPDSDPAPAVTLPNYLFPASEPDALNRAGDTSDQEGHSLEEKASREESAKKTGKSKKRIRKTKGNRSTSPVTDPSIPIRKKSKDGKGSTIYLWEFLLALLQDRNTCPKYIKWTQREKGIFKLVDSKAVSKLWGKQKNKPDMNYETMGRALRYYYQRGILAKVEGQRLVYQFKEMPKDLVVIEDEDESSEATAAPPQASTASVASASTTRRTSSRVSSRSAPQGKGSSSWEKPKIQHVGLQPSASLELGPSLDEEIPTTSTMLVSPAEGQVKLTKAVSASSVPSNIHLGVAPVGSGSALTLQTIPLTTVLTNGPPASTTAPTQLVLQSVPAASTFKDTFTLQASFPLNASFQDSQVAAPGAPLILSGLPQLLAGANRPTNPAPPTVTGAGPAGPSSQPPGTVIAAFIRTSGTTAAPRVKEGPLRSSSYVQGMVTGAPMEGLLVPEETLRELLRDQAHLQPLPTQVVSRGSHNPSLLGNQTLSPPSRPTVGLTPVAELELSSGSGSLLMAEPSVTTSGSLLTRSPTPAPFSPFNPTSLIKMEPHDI
# Chain of ELF1 (P32519 whole entry): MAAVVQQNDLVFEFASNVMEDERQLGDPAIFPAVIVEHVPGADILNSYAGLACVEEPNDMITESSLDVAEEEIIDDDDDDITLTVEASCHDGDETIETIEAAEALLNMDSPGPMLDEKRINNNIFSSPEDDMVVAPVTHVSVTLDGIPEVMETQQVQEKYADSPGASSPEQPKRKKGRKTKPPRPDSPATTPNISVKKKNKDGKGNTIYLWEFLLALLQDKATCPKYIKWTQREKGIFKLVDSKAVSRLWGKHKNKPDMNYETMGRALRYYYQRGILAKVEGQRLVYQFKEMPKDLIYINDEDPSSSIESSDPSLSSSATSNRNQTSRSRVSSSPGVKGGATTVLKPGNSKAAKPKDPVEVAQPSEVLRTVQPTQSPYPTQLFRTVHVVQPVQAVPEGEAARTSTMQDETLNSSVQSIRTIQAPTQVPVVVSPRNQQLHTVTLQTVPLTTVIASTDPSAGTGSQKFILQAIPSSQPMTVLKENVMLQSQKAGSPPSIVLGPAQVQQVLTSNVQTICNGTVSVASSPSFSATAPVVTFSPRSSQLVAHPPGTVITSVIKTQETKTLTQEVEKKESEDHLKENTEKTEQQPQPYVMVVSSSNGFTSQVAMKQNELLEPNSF
# Chain of ETV1 (P50549 whole entry): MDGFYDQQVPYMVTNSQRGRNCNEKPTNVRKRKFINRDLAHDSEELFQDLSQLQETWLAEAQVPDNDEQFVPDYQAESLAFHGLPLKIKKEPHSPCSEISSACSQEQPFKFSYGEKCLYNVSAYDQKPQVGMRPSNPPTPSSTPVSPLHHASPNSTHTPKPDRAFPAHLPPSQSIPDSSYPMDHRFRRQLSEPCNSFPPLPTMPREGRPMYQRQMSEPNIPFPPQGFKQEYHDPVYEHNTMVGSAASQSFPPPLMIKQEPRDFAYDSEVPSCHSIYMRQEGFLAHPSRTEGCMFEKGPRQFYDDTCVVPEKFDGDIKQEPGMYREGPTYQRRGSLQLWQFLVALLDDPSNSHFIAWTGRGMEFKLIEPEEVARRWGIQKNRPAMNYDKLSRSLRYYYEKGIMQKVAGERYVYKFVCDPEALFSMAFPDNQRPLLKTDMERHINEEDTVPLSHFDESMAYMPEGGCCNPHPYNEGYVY
# Chain of SPIB (Q01892 whole entry): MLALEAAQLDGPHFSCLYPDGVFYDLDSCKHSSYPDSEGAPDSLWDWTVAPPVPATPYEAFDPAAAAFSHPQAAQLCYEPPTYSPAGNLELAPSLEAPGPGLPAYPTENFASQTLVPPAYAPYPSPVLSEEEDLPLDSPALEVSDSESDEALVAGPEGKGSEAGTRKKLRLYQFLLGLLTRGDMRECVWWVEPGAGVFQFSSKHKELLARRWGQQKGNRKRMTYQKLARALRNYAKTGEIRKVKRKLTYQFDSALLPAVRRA
sequence,measurement,setting,value
CAGCTC,binding signal,GABPA,"1.01 fold enrichment (6-mer frequency, TF over GST control)"
same,binding signal,ELF1,"1.06 fold enrichment (6-mer frequency, TF over GST control)"
same,binding signal,EHF,"1.01 fold enrichment (6-mer frequency, TF over GST control)"
same,binding signal,SPIB,"1.01 fold enrichment (6-mer frequency, TF over GST control)"
same,binding signal,SPIC,"1.06 fold enrichment (6-mer frequency, TF over GST control)"
same,binding signal,ELF4,"1.05 fold enrichment (6-mer frequency, TF over GST control)"
same,binding signal,ETV2,"1.02 fold enrichment (6-mer frequency, TF over GST control)"
same,binding signal,ELF3,"1.04 fold enrichment (6-mer frequency, TF over GST control)"
same,binding signal,ETV1,"1.08 fold enrichment (6-mer frequency, TF over GST control)"
same,binding signal,ERF,"1.05 fold enrichment (6-mer frequency, TF over GST control)"
same,binding signal,ETV3L,"1.11 fold enrichment (6-mer frequency, TF over GST control)"
same,binding signal,ETS2,"1.06 fold enrichment (6-mer frequency, TF over GST control)"
same,binding signal,ETV3,"1 fold enrichment (6-mer frequency, TF over GST control)"
